Assay outcomes: PubChem BioAssay, National Center for Advancing Translational Sciences (NCATS)
This is a sample that favours compounds with a hit; in the whole collection about 19% have one here.
HT1080 IDH1KD tx – toxicity to HT-1080 IDH1 knockdown cells (counter line). HT-1080 IDH1 knockdown viability, ATP luminescence, 48 h. Potency, µM (doses to about 46.1 µM), for inactives: top-dose activity, negative = toxicity, actives largely listed as cytotoxic. actives 2% (n = 360,000). AID 686971;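 also: potency is read from the fitted curve at half-maximal effect; 0% = DMSO wells and -100% = cell-free medium wells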
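% activity derives from luminescence (CellTiter-Glo), normalised to DMSO and no-cell wells. HT-1080-IDH1KD cells, 750/well, had 48 h compound exposure at 37 °C.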
HT1080-NT tox – kills 2HG-producing HT-1080-NT fibrosarcoma cells | HT-1080-NT fibrosarcoma viability, CellTiter-Glo ATP luminescence, 48 h | Potency, µM (titrated, usually from 46.1 µM), for the others: at the highest dose activity, negative = less viability, usual class: cytotoxic | actives 1.6% (n = 360,000);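 also: NT is the 2HG producing partner of a matched IDH1 knockdown line; potency is read from the fitted curve at half-maximal effect; 0% = DMSO-treated cells and -100% = media-only wells without cells; nearly all actives have a fitted effect of over 55% in size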
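Read-out is CellTiter-Glo luminescence after 10 minutes at room temperature, following 48 hours' compound treatment of HT-1080-NT cells (750 cells/well, RPMI, 5% FBS, 37 degrees C).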
IL1B secr inh – inflammasome signaling inhibition, IL-1 beta readout; THP-1 LPS/ATP IL-1B secretion, AlphaLISA, 16 h; stronger effect = lower value; activity change, % at 57.5 µM; AID 743279; actives 4.7% (n = 360,000); in the data active = activity change below about -50%; inconclusive = mostly about -30% to -49%
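Secreted IL-1B measured by AlphaLISA bead assay after 16 h compound exposure of THP-1 cells; compounds (final up to 57.5 uM) added 1 h before LPS (250 ng/mL) and ATP (1.25 mM) stimulation; lower signal means less secretion.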
DT40 TDP1 no CPT – qHTS for Inhibitors of human tyrosyl-DNA phosphodiesterase 1 (TDP1): qHTS in cells in absence of CPT; DT40 Tdp1-/- hTDP1 cells, no CPT, ATP luminescence, 48 h; Potency, µM (titrated, usually from 46.2 µM), for the others: at the highest dose activity change, negative = growth inhibition, hits mostly inhibitors; actives 15% (n = 420,000); also: potency is read from the fitted curve at half-maximal effect; nearly all actives have a fitted effect of over 55% in size
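Readout: luminescence from CellTiter-Glo after 30 min in the dark at RT. Cells: DT40 Tdp1-/- with stable hTDP1, 400/well. Exposure: compounds alone, ≥48 hr, 37 °C.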
TDP1 cell CPT – growth inhibition of DT40 Tdp1-/-;hTDP1 cells with camptothecin (screen for TDP1 inhibitors); chicken DT40 Tdp1-/-;hTDP1 cells + 20 nM CPT, ATP luminescence, 48 h; Potency, µM (doses to about 46.2 µM), for inactives: at the top dose activity change, negative = growth inhibition, usual class: inhibitors; actives 12% (n = 420,000); AID 686979; also: potency is read from the fitted curve at half-maximal effect; nearly all actives have a fitted effect of over 55% in size
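Cell growth measured by CellTiter-Glo luminescence after a minimum 48 h, 37 C compound exposure with 20 nM CPT in Tdp1-knockout DT40 cells stably expressing hTDP1, seeded 400/well; qHTS titration format.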
An asterisk follows results filed as active; i = inactive; u = inconclusive; x = no result shown; [ ] = dose if it differs, or a comment. Unless noted, calls follow the shape of the dose curve; as a rule, active = well fitted curve in the direction sought with a large enough effect; inconclusive = small, poorly fitted or top-dose-only effect, or another doubt; inactive = no such curve, though single readings can be large; an effect the other way counts as inactive or inconclusive. Unless noted, % is scaled to controls: 0 for no effect and ±100 for the full control effect.

SMILES	HT1080 IDH1KD tx	HT1080-NT tox	IL1B secr inh	DT40 TDP1 no CPT	TDP1 cell CPT
CC1Cc2ccccc2N1S(=O)(=O)c1cnc(Cl)c(Br)c1 (stereo unspecified)	-12%	-1%	-70*	u	u
CCn1c(SC)nc2cc(S(=O)(=O)N3CCCCC3)ccc21	u	-9%	-12	-25%	1.6µM*
CCCCCCCCC(=O)N1CCN(c2cc3c(cc2F)c(=O)c(C(=O)O)cn3CC)CC1	19%	18%	29	-15%	-24%
CCc1ccc(OCC(=O)Nc2ccc(N3CCN(C(=O)c4ccccc4)CC3)cc2)cc1	24%	18%	0	-16%	u
CC(=O)c1ccc(-c2ccc3c4c(ccc3c2)OC(CNC(=O)C(C)N2CCOCC2)C4)s1 (stereo unspecified)	x	x	x	7.3µM*	u
CC(C)C(=O)NC(=S)Nc1ccc(CN2CCOCC2)cc1	1%	-1%	14	15%	5%
O=S(=O)(NN1CCOCC1)c1cc(Cl)cc(Cl)c1O	-2%	6%	i	1%	2%
CCOc1ccc(C(O)(c2ccccc2)C(CN2CCCC2)c2ccccc2)cc1 (stereo unspecified)	-3%	u	-61*	7.3µM*	u
CCNc1ccc(/C=C/c2ccnc3ccccc23)cc1	x	x	x	4µM*	-109%
Nc1nc(-c2ccc(F)cc2)cc(C(F)(F)F)n1	-6%	-5%	0	-3%	-6%
NC(=O)C1(Nc2ccc(-c3ccc(Cl)cc3)cc2)CCCC1	-24%	-1%	5	u	16µM*
Cc1ccc2[nH]c(=O)c(CN(CCCN(C)C)C(=O)Nc3ccc(F)cc3)cc2c1	1%	0%	0	13µM*	u
COc1ccc2nc(NC(=O)c3nc(SC(C)C)ncc3Cl)sc2c1	x	x	x	-6%	-6%
Cc1c(C(=O)N2CCCCC2)c(S(=O)(=O)N2CCC(C)CC2)c(C)n1C	5%	2%	-15	-21%	u
CCC(=O)OC(OP(=O)(CCCCc1ccccc1)CC(=O)N1C[C@H](C2CCCCC2)C[C@H]1C(=O)O)C(C)C (stereo partly specified)	x	x	x	-5%	8%
CCCCN(C=O)c1c(CC)nc2c(OCC3CCCCC3)cccn12	-27%	u	-4	9.2µM*	21µM*
Cc1cc(C)cc(NC(=O)Cn2c(-c3cncs3)nc3ccccc32)c1	x	x	x	21µM*	u
CCOC(=O)C1CCCN(C(=O)Cc2ccc(OC)c(OC)c2)C1 (stereo unspecified)	-1%	-2%	-14	-7%	-5%
CCOC(=O)Cc1c(C)nc2c(-c3cccc(Br)c3)c[nH]n2c1=O	u	u	36	4.1µM*	9.2µM*
COC(=O)C[C@H]1C[C@@H]2c3cc(NC(=O)Nc4ccc(F)cc4)ccc3O[C@@H]2[C@@H](CO)O1	-10%	21%	13	-9%	-4%
Cc1ccccc1NC(=O)COc1ccccc1C	9%	13%	-3	7%	0%
O=C(N/N=C/c1ccccn1)c1cc(C2CC2)nc2ccccc12	u	u	-102*	u	23µM*
CCOc1cccc(C(=O)Nc2ccc3[nH]ncc3c2)c1	12%	5%	-22	-15%	7%
CCOc1ccc(CCNC(=O)c2cc3c(C)nccc3[nH]c2=O)cc1OCC	u	-3%	13	13µM*	12µM*
CCOC(=O)C(CC)Sc1nnc(COc2ccc(C)cc2)n1-c1ccccc1 (stereo unspecified)	-4%	-18%	0	u	21µM*
SMILES	HT1080 IDH1KD tx	HT1080-NT tox	IL1B secr inh	DT40 TDP1 no CPT	TDP1 cell CPT
COc1ccc(NC(=O)Cn2c(=O)oc3cc(S(=O)(=O)NC(C)C)ccc32)cc1OC	x	x	x	u	-25%
Cc1ccc(S(=O)(=O)N2CCCC2C(=O)Nc2ccc(Br)cc2)cc1 (stereo unspecified)	x	x	x	15µM*	u
Cc1ccc(-c2nc3nc(C)cc(N4CCN(c5cccc(C)c5)C(C)C4)n3n2)cc1 (stereo unspecified)	x	x	x	u	-13%
CCOc1ccccc1C(=O)NC(C(=O)N(C)Cc1ccc2c(c1)OCO2)C(C)C (stereo unspecified)	6%	7%	18	u	18µM*
CCCC(=O)Oc1c(Sc2ccc(C)cc2)c(C)nn1-c1ccccc1	x	x	x	-17%	-17%
COCCn1c(=O)c(-c2ccccc2)nc2cnc(Oc3ccc(OC)cc3)nc21	x	x	x	-19%	u
S=C(NCCc1c[nH]c2ccccc12)NC1CCCCC1	-11%	-10%	-52*	u	u
Cc1sc2nc(SCC(=O)N3CC(C)OC(C)C3)n(C)c(=O)c2c1C (stereo unspecified)	-4%	1%	10	13µM*	u
O=C(NCCc1ccccc1)c1nc(-c2cccs2)no1	-4%	2%	-8	-10%	-6%
O=C1CCC(OCc2ccccc2)CCN1CC[C@@H](Sc1ccccc1)c1ccccc1 (stereo partly specified)	u	u	11	u	u
COc1cccc(Nc2nc(C(N)Cc3ccc(C(F)(F)F)cc3)cs2)n1 (stereo unspecified)	23µM*	13µM*	u	12µM*	9.2µM*
CCOc1ccc(-c2cc(C(=O)NCc3ccc(OC)cc3)c3c(-c4ccc(F)cc4)[nH]nc3n2)cc1	x	x	x	0%	0%
Cc1cc(NC(=O)c2noc3c2CCCCC3)nn1Cc1ccc(Cl)cc1	-7%	2%[9.24 µM]	6	-29%	-29%
C(=N\Nc1nc(-c2cccnc2)nc2ccccc12)/c1ccccc1	5%	-5%	x	16µM*	u
CCOC(=O)c1ccccc1NC(=O)CSc1cn(CC(=O)N2CCOCC2)c2ccccc12	x	x	x	-22%	-27%
CN(C)CCCNc1oc(-c2ccccc2Cl)nc1S(=O)(=O)c1ccccc1	-2%	-10%[9.24 µM]	-27	u	u
O=P(c1ccccc1)(c1ccccc1)c1cc(Br)cc(Br)c1OCCO	-7%	-13%	-56*	u	-4%
CCOC(=O)c1csc(NC(=O)CN2CCN(C)CC2)n1	u	4%	-13	-9%	u
